According to the supplement of paper PMC10849652:
The full data set covers some 7,900 targets. This sample favours those with a hit. About 0.6% of all pairs of compound and target were hits.

These targets were tested with C1=CC2=C(C=CC(=C2)/C=C\3/C(=O)NC(=NCC4=CC=CS4)S3)N=C1 (assay: log2 fold change, soluble protein after heating vs DMSO (PISA); higher = thermal stabilisation; K562 cells, 10 uM, 30 min; active = over 0.2 and 3.5 SD of the protein, either way, in both replicates (recomputed)).
Method in brief: (§1)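 K562 cells at 2×10^6 cells/mL were given 10 μM compound for 30 min. Aliquots then went through 3 min of heating across 48°C-58°C, were pooled, and were extracted in PBS with 0.5% NP-40 at 4°C, and the supernatant after 21,000xg for 90 min was quantified by TMTpro 16plex LC-MS/MS with channel sums equalised. Thermal stability relative to control samples, from duplicates, is given as log2 fold change.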

Sequence of UniProt Q9NUM4 (Q9NUM4 whole entry, looked up): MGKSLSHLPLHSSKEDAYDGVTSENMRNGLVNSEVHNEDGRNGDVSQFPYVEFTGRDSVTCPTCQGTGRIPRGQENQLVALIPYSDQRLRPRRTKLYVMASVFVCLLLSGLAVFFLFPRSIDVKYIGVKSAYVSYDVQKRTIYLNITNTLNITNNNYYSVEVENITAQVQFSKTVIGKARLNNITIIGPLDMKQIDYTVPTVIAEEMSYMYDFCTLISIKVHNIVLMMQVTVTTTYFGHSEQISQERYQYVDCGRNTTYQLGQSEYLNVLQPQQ
Sequence of UniProt P12956 (P12956 whole entry, looked up): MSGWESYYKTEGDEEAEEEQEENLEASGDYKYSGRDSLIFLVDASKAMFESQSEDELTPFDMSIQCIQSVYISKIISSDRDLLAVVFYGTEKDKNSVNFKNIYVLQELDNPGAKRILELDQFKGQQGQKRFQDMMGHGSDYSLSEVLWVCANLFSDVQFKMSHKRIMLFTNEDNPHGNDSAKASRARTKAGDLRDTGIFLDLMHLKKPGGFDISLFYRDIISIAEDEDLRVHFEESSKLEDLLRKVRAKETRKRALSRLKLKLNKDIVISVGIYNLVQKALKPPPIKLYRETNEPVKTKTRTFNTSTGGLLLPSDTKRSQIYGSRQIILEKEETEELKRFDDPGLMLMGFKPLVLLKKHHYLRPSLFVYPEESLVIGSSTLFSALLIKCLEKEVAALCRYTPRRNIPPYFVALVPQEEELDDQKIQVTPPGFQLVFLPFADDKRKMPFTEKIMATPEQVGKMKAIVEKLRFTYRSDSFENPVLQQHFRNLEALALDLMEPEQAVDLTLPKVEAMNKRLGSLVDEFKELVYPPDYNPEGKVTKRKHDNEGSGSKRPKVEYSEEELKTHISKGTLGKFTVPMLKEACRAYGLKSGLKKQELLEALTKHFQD
Sequence of UniProt Q9Y385 (Q9Y385 whole entry, looked up): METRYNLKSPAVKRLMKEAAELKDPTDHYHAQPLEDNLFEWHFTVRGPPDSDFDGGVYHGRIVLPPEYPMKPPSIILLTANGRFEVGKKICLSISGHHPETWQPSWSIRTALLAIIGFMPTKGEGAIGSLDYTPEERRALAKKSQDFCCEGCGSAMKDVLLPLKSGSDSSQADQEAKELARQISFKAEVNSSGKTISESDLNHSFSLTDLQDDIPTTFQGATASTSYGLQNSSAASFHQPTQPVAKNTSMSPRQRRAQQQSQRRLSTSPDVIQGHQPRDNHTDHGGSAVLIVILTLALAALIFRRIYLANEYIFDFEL
Sequence of UniProt A5PLN9 (A5PLN9 whole entry, looked up): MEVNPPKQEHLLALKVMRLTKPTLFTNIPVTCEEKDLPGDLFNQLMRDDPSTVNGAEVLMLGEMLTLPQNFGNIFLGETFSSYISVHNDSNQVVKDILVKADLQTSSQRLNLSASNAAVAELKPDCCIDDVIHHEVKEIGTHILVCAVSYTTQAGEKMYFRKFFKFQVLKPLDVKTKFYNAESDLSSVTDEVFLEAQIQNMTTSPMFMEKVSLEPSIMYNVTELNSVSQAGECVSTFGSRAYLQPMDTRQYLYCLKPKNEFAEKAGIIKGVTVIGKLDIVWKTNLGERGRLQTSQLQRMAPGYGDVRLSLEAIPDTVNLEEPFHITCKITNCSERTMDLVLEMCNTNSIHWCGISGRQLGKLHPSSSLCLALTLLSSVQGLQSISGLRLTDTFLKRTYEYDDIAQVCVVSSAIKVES
Sequence of UniProt Q92890 (Q92890 whole entry, looked up): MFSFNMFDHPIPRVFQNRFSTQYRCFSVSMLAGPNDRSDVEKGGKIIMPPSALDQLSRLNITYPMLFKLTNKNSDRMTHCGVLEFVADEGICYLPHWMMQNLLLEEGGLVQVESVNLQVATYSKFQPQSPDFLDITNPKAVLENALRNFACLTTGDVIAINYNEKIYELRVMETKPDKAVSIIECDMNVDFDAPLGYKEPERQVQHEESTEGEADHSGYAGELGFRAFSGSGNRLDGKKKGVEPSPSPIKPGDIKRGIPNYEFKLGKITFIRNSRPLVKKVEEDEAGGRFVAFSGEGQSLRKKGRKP
Sequence of UniProt Q8N2K1 (Q8N2K1 whole entry, looked up): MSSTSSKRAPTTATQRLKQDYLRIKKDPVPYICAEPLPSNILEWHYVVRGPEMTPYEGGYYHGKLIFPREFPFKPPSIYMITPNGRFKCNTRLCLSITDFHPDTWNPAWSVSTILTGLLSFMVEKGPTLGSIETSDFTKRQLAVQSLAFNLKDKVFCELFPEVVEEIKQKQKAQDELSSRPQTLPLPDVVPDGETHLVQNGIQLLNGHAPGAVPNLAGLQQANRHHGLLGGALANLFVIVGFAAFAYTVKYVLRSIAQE
Sequence of UniProt P30291 (P30291 whole entry, looked up): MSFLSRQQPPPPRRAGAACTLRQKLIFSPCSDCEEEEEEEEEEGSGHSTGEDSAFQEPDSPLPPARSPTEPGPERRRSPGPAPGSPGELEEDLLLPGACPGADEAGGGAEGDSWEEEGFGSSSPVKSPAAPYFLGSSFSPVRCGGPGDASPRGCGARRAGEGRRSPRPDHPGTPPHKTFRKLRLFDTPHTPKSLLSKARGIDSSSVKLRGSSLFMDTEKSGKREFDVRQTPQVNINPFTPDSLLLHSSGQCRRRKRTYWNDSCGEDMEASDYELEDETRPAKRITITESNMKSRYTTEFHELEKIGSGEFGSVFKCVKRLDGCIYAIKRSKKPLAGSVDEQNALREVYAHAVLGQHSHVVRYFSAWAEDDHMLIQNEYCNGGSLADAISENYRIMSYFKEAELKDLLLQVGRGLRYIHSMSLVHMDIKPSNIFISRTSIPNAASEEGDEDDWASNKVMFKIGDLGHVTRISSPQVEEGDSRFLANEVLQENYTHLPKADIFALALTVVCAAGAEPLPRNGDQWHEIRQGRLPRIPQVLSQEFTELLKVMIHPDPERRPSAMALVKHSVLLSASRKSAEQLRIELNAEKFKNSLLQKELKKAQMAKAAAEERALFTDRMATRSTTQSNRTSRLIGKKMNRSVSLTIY
Sequence of UniProt Q9BZI7 (Q9BZI7 whole entry, looked up): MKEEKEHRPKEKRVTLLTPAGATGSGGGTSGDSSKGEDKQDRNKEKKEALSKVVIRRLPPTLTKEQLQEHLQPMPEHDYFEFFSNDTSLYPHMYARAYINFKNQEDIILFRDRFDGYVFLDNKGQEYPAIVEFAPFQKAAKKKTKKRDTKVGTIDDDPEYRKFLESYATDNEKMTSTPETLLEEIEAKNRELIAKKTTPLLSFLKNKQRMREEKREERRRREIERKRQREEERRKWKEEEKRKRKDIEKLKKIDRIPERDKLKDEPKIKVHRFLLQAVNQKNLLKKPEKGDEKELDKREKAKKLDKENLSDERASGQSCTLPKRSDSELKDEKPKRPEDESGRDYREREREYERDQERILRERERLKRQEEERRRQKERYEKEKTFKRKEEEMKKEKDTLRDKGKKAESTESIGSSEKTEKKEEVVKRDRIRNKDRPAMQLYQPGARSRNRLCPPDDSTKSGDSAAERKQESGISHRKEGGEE
Sequence of UniProt A0PJW6 (A0PJW6 whole entry, looked up): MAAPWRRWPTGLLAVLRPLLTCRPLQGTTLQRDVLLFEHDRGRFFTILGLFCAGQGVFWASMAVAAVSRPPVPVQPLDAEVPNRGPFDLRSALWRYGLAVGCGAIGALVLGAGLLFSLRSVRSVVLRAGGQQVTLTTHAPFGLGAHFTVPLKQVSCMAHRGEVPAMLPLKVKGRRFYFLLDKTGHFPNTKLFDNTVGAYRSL
Sequence of UniProt P54578 (P54578 whole entry, looked up): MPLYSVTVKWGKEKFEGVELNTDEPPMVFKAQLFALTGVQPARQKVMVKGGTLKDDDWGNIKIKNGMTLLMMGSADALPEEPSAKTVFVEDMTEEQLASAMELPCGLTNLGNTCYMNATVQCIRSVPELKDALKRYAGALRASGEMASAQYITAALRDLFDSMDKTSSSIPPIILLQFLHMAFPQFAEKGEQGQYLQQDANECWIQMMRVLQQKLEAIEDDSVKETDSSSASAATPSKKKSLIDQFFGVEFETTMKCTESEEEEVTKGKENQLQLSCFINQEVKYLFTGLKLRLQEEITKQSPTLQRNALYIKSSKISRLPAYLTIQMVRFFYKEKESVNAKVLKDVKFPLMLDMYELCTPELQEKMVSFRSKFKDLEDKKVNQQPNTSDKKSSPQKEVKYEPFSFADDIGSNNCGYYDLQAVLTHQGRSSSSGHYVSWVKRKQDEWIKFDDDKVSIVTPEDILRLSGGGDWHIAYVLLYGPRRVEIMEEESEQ
Sequence of UniProt P98170 (P98170 whole entry, looked up): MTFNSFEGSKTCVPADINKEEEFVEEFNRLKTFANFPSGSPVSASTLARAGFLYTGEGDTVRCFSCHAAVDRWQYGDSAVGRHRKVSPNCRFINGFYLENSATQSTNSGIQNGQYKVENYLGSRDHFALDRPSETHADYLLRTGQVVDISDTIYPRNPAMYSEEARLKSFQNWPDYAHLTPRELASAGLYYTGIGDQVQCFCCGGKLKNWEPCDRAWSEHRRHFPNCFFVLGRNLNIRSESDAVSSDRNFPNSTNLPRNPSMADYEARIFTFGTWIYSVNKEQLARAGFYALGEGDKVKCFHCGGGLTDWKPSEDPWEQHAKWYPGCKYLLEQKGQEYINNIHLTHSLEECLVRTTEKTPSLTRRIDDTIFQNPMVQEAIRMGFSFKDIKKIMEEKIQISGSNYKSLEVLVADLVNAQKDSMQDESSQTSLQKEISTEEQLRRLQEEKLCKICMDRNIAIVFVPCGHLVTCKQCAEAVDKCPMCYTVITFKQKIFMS
Sequence of UniProt Q8WVY7 (Q8WVY7 whole entry, looked up): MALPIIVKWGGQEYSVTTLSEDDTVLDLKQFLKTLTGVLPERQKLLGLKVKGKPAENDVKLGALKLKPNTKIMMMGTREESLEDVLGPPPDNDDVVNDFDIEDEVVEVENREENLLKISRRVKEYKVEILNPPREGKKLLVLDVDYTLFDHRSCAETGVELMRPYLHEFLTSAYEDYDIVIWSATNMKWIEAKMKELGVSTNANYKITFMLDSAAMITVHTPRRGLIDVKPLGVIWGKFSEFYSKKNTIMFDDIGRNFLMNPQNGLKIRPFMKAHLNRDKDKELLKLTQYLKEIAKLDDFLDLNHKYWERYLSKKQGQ
Sequence of UniProt P61960 (P61960 whole entry, looked up): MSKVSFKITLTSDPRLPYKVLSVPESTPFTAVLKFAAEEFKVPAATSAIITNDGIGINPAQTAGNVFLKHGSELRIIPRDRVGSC

log2 fold change, inactive:
TMEM219 (UniProt Q86XT9) 0.001
TRAPPC13 isoform 5 (UniProt A5PLN9) 0.084
TUBA4A (UniProt P68366) 0.069
TMEM104 (UniProt Q8NE00) 0.039
XPOT (UniProt O43592) 0.037
XIAP (UniProt P98170) 0.075
XRCC1 (UniProt P18887) 0.304
USP7 (UniProt Q93009) 0.159
WASHC2C, A0A096LPC5 0.204
TMEM9B (UniProt Q9NQ34) 0.055
TP53BP1 isoform 2 (UniProt Q12888) 0.012
UFD1 isoform 1 (UniProt Q92890) 0.012
USP14 (UniProt P54578) -0.04
WDR62 isoform 4 (UniProt O43379) -0.016
TMEM106B (UniProt Q9NUM4) 0.051
WDR7 (UniProt Q9Y4E6) 0.092
USO1 isoform 2 (UniProt O60763) -0.049
UBLCP1 (UniProt Q8WVY7) -0.029
TMEM161A (UniProt Q9NX61) 0.021
TMEM164 (UniProt Q5U3C3) 0.129
UBE2J2 isoform 3 (UniProt Q8N2K1) -0.057
XPO1 (UniProt O14980) 0.061
VAMP7 (UniProt P51809) 0.016
VTA1 (UniProt Q9NP79) -0.007
TRAPPC3 (UniProt O43617) 0.021
UBE2J1 (UniProt Q9Y385) 0.148
TMEM223 (UniProt A0PJW6) -0.009
XRCC6 (UniProt P12956) 0.065
UBE4B isoform 4 (UniProt O95155) 0
USP48 isoform 8 (UniProt Q86UV5) 0.028
WNK1 isoform 7 (UniProt Q9H4A3) 0.026
TRIM28 (UniProt Q13263) -0.021
WEE1 (UniProt P30291) -0.206
TSC2 (UniProt P49815) -0.025
UFM1 isoform 2 (UniProt P61960) 0.07
UPF3B (UniProt Q9BZI7) -0.053

The targets below were run with C1=CC2=NC=CN=C2C=C1/C=C/3\C(=O)NC(=O)S3 in the same assay as above.
Method in brief: as §1

log2 fold change, inactive:
TMEM219 (UniProt Q86XT9) 0.015
TRAPPC13 isoform 5 (UniProt A5PLN9) 0.021
TUBA4A (UniProt P68366) -0.04
XPOT (UniProt O43592) 0.065
XIAP (UniProt P98170) -0.018
USP7 (UniProt Q93009) 0.004
WASHC2C, A0A096LPC5 0.113
TMEM9B (UniProt Q9NQ34) -0.013
TP53BP1 isoform 2 (UniProt Q12888) 0.043
UFD1 isoform 1 (UniProt Q92890) 0.015
USP14 (UniProt P54578) 0
WDR62 isoform 4 (UniProt O43379) 0.046
TMEM106B (UniProt Q9NUM4) -0.002
WDR7 (UniProt Q9Y4E6) -0.001
USO1 isoform 2 (UniProt O60763) 0.059
UBLCP1 (UniProt Q8WVY7) 0.005
TMEM161A (UniProt Q9NX61) 0.001
TMEM164 (UniProt Q5U3C3) 0.078
UBE2J2 isoform 3 (UniProt Q8N2K1) 0.126
XPO1 (UniProt O14980) 0.041
VAMP7 (UniProt P51809) 0.007
VTA1 (UniProt Q9NP79) 0.025
TRAPPC3 (UniProt O43617) 0.069
UBE2J1 (UniProt Q9Y385) 0.054
TMEM223 (UniProt A0PJW6) 0.013
XRCC6 (UniProt P12956) 0.031
UBE4B isoform 4 (UniProt O95155) 0.055
USP48 isoform 8 (UniProt Q86UV5) -0.013
WNK1 isoform 7 (UniProt Q9H4A3) 0.006
TRIM28 (UniProt Q13263) 0.018
WEE1 (UniProt P30291) 0.249
TSC2 (UniProt P49815) -0.135
UFM1 isoform 2 (UniProt P61960) 0.032
UPF3B (UniProt Q9BZI7) -0.072
